According to PubChem BioAssay (NCATS):
“And” between values parts separate entries of the source, which are not always exact repeats. Identical values can stand only once. The source made the active and inactive calls. Entries that show only a call come without a potency. Unless noted, the call rests on the fitted dose curve.

Tests used:
[1] = target: Estrogen receptor (Homo sapiens) (UniProt P03372); assay: qHTS assay for small molecule antagonists of estrogen receptor alpha signaling (AID 588513; active means well fitted curve in the direction sought with a large enough effect in the signal ratio, with a control signal flat, not every such curve was filed as active; inconclusive means small, poorly fitted or top-dose-only effect, or effect the other way, or a change in a side signal; inactive means no such curve, though single readings can be large or run the other way; the % refers to the signal ratio; further: potency means the concentration at half of the fitted maximal effect); details: ER-alpha-UAS-bla HEK293, beta-lactamase ratio, antagonist mode; series mostly up to 76.9 µM
Procedure, shortened: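 Antagonist-mode qHTS in ER-alpha-UAS-bla HEK 293 cells: compound titration, 0.5nM estradiol for 18 h, CCF4 fluorescence, Hill-derived IC50.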

[2] = target: Estrogen receptor (Homo sapiens) (UniProt P03372); assay: qHTS assay for small molecule agonists of estrogen receptor alpha signaling (AID 588514); details: ER-alpha-UAS-bla HEK293, beta-lactamase ratio, 18 h; series mostly up to 76.8 µM; further: nearly all actives have a fitted effect of over 70% in size
Procedure, shortened: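 ER-alpha-UAS-bla GripTite HEK 293 cells in medium with 2% charcoal/dextran-treated FBS were treated with compound titrations at 37 C for 18 hrs; beta-lactamase reporter read by CCF4 fluorescence after 2 hrs at RT.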

[3] = target: Peroxisome proliferator-activated receptor delta (Homo sapiens) (UniProt Q03181); assay: qHTS assay for small molecule agonists of peroxisome proliferator-activated receptor delta signaling (AID 588534); details: HEK293T PPARdelta-UAS-bla, beta-lactamase ratio, 18 h; series mostly up to 76.7 µM
Procedure, shortened: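 Cell-based beta-lactamase reporter assay run in agonist mode: cells seeded and incubated 5 hrs at 37 C, compounds added and incubated 18 hrs at 37 C. CCF4 dye fluorescence read after 2 hrs at RT; EC50 and efficacy from Hill fits.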

[4] = qHTS assay for small molecule antagonists of peroxisome proliferator-activated receptor delta signaling (AID 588535); details: HEK293T PPARd-UAS-bla, beta-lactamase FRET ratio, 18 h; 460 nm channel;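 further: cells co-treated with a PPAR-delta agonist as stimulator during compound exposure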
Procedure, shortened: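 Cell-based beta-lactamase assay in antagonist mode: 4000 HEK293T PPAR-delta-UAS-bla cells per well, 5 hr preincubation then 18 hr compound incubation at 37 C. IC50 obtained by Hill equation fitting.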

[5] = target: Peroxisome proliferator-activated receptor gamma (Homo sapiens) (UniProt P37231); assay: qHTS assay for small molecule agonists of peroxisome proliferator-activated receptor gamma signaling (AID 588536; active means well fitted curve in the direction sought with a large enough effect in the signal ratio, with a control signal flat, not every such curve was filed as active; inconclusive means small, poorly fitted or top-dose-only effect, or effect the other way, or a change in a side signal; inactive means no such curve, though single readings can be large or run the other way; the % refers to the signal ratio); details: HEK293 PPARg-UAS-bla, beta-lactamase ratio, 16 h; series mostly up to 76.7 µM
Procedure, shortened: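 Ratiometric blue/green fluorescence (405 nm excitation; 460 and 530 nm emission) from CCF4-loaded HEK293 reporter cells serves as signal. Exposure to test compounds lasts 16 h at 37 C in medium containing 1% charcoal/dextran-treated serum.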

[6] = target: Peroxisome proliferator-activated receptor gamma (Homo sapiens) (UniProt P37231); assay: qHTS assay for small molecule antagonists of peroxisome proliferator-activated receptor gamma signaling (AID 588537; active means well fitted inhibition curve with a large enough effect in the signal ratio, with a control signal flat, not every such curve was filed as active; inconclusive means small, poorly fitted or top-dose-only effect, or effect the other way, or a change in a side signal; the % refers to the signal ratio;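 further: reporter cells co-stimulated with 50 nM rosiglitazone agonist during compound treatment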); details: HEK293 PPARg-UAS-bla, beta-lactamase ratio, antagonist mode; series mostly up to 76.8 µM
Procedure, shortened: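 Inhibitors of agonist-stimulated UAS-bla reporter activity were sought in HEK293 cells; rosiglitazone (50 nM) defined full signal and DMSO baseline. Curves fitted to Hill model gave IC50 and efficacy.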

[7] = target: Vitamin D3 receptor (Homo sapiens) (UniProt P11473); assay: qHTS assay for small molecule antagonists of vitamin D receptor signaling (AID 588541); details: HEK293T VDR-UAS-bla, beta-lactamase ratio, antagonist mode; series mostly up to 76.7 µM; further: potency means the concentration at half of the fitted maximal effect
Procedure, shortened: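 Antagonist-mode beta-lactamase reporter assay: HEK293T VDR-UAS-bla cells were exposed to titrated compound alongside 1-alpha,25-dihydroxyvitamin D3 at 3 nM final for 16 h. Values were normalized to the 50 nM agonist control and DMSO basal, with IC50 and efficacy from Hill equation fits.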

[8] = target: Thyroid hormone receptor beta (Homo sapiens) (UniProt P10828); assay: qHTS assay for small molecule agonists of thyroid hormone receptor beta signaling (AID 588545); details: TR-UAS-bla GripTite HEK 293, beta-lactamase ratio, agonist mode, 18 h; series mostly up to 76.7 µM
Procedure, shortened: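 Agonist-mode beta-lactamase reporter assay, HEK 293 cells, 2% charcoal/dextran FBS; cells plated 4 hrs, compound 18 hrs at 37 C, CCF4 2 hrs RT. Normalized to 10 nM T3 (100%) and DMSO (0%); Hill fit gives EC50, efficacy.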

[9] = qHTS assay for small molecule antagonists of retinoid X receptor alpha signaling (AID 588546; active means well fitted inhibition curve with a large enough effect in the signal ratio, with a control signal flat, not every such curve was filed as active; inconclusive means small, poorly fitted or top-dose-only effect, or effect the other way, or a change in a side signal; inactive means no such curve, though single readings can be large or run the other way; the % refers to the signal ratio;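 further: cells stimulated with 9-cis-retinoic acid as agonist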); details: HEK293T RXRa-UAS-bla, beta-lactamase ratio, antagonist mode; measured here: W530 green channel, cytotoxicity proxy
Procedure, shortened: (§1)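 Beta-lactamase reporter inhibition, read as CCF4 fluorescence ratio (ex 405, em 460/530 nm) after 2 h at RT. HEK293T UAS-bla cells, 2500/well, were stimulated with 9-cis-RA at 500 or 100 nM final alongside test compound for 18 h at 37 C.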

[10] = target: Retinoic acid receptor RXR-alpha (Homo sapiens) (UniProt P19793); assay: as above; details: HEK293T RXRa-UAS-bla, beta-lactamase ratio, antagonist mode
Procedure, shortened: as §1

[11] = target: Peroxisome proliferator-activated receptor alpha (Homo sapiens) (UniProt Q07869); assay: qHTS assay for small molecule agonists of the peroxisome proliferator-activated receptor alpha (PPARalpha) signaling pathway (AID 651778; active means well fitted curve in the direction sought with a large enough effect; inconclusive means small, poorly fitted or top-dose-only effect, or another doubt; inactive means no such curve, though single readings can be large; an effect the other way counts as inactive or inconclusive); details: PathHunter PPARalpha complementation, chemiluminescence, 6 h; max response: stronger effect = higher value
Procedure, shortened: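 Chemiluminescence from complemented enzyme reported PPARalpha activation in cells after 6 hr of compound treatment at 37 C. The detection reagent was incubated for 60 min at room temperature, and compounds were scored as agonists.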

[12] = qHTS assay for small molecule agonists of the antioxidant response element (ARE) signaling pathway measured by Nrf2-dependant transcriptional activity (AID 720636; active means well fitted curve in the direction sought with a large enough effect in the repeat runs; inconclusive means weak or mixed curves; inactive means no such curve, though single readings can be large; an effect the other way counts as inactive or inconclusive; further: potency means the concentration at half of the fitted maximal effect;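 on activation: HepG2 cells with an ARE-driven luciferase reporter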); details: ARE-luc HepG2, Nrf2 luciferase reporter, 16 h; series mostly up to 92.4 µM
Procedure, shortened: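 Cells: ARE-luc HepG2 with Nrf2-responsive luciferase. Medium contained 1% dialyzed FBS. Compound exposure lasted 16 hr at 37 C and 5% CO2, followed by ONE-Glo luciferase detection.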

[13] = qHTS assay for small molecule agonists of the antioxidant response element (ARE) signaling pathway measured by Nrf2-dependant transcriptional activity - cell viability counter screen (AID 720653; active means well fitted curve in the direction sought with a large enough effect in the repeat runs; inconclusive means weak or mixed curves; inactive means no such curve, though single readings can be large; an effect the other way counts as inactive or inconclusive); details: ARE-bla HepG2 viability, CellTiter-Glo ATP luminescence, 16 h; max response: stronger effect = lower value
Procedure, shortened: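 Cytotoxicity counter screen: intracellular ATP quantified by CellTiter-Glo luminescence in the same ARE-bla HepG2 plates, after 16 h compound exposure and a 2 h beta-lactamase substrate step.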

[14] = qHTS assay for cell viability of HEK293 cells (AID 743288; active means well fitted curve in the direction sought with a large enough effect; inconclusive means small, poorly fitted or top-dose-only effect, or another doubt; inactive means no such curve, though single readings can be large; an effect the other way counts as inactive or inconclusive; further: nearly all actives have a fitted effect of over 50% in size); details: ATP luminescence (CellTiter-Glo), 18 h; max response: stronger effect = lower value
Procedure, shortened: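 Luminescent ATP quantitation served as the viability read-out. Cells (parental HEK293, 2,000/well) received compounds after at least 5 h at 37 C and were exposed for 18 h before a 30 min room-temperature reagent step.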

[15] = qHTS assay for cell viability of the p53RE-bla HCT-116 cell line (AID 743292; active means well fitted curve in the direction sought with a large enough effect; inconclusive means small, poorly fitted or top-dose-only effect, or another doubt; inactive means no such curve, though single readings can be large; an effect the other way counts as inactive or inconclusive; further: nearly all actives have a fitted effect of over 55% in size); details: p53RE-bla HCT-116 viability, ATP luminescence, 16 h; series mostly up to 95 µM
Procedure, shortened: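 HCT-116 p53RE-bla cells seeded 4,000/well; 5 h at 37 C; compound (DMSO) added; 16 h at 37 C; CellTiter-Glo added, 30 min RT; luminescence read.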

[16] = target: Nuclear receptor subfamily 1 group I member 2 (Rattus norvegicus) (UniProt Q9R1A7); assay: qHTS assay for small molecule activators of the rat pregnane X receptor (rPXR) signaling pathway (AID 651751; call rule not given here); details: rPXR reporter cells, luciferase (One-Glo), 24 h
[17] = target: Retinoic acid receptor RXR-alpha (Homo sapiens) (UniProt P19793); assay: qHTS assay for small molecule agonists of retinoid X receptor alpha signaling (AID 588544); details: HEK293T RXRa-UAS-bla, beta-lactamase reporter, 18 h; series mostly up to 76.7 µM
[18] = target: Thyroid hormone receptor beta (Homo sapiens) (UniProt P10828); assay: qHTS assay for small molecule antagonists of thyroid hormone receptor beta signaling (AID 588547; active means well fitted inhibition curve with a large enough effect in the signal ratio, with a control signal flat, not every such curve was filed as active; inconclusive means small, poorly fitted or top-dose-only effect, or effect the other way, or a change in a side signal; the % refers to the signal ratio;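 further: cells stimulated with 0.4 nM T3 agonist during compound exposure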); details: TR-UAS-bla HEK293, beta-lactamase ratio, antagonist mode, 18 h
Procedure, shortened: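 Inhibition of T3-driven (0.4nM final) beta-lactamase reporter activity was measured over 0.59 nM to 92 uM compound after 18 h at 37 C. The cells were GripTite HEK293 TR-UAS-bla in charcoal/dextran-stripped serum, with CCF4 ratio read-out and IC50 from Hill fits.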

[19] = qHTS assay for small molecule activators of the p53 signaling pathway (AID 651743; active means well fitted activation curve with a large enough effect in the signal ratio, not every such curve was filed as active; inconclusive means small, poorly fitted or top-dose-only effect, or a change in a side signal; the % refers to the signal ratio); details: HCT-116 p53RE-bla, beta-lactamase FRET ratio, 16 h; activation: stronger effect = higher value
Procedure, shortened: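 Screen for p53 pathway agonists uses stably transfected p53RE-bla HCT-116 cells, 4,000 per well, treated 16 h at 37 C with compounds in DMSO.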

[20] = qHTS assay for environmental chemicals that activate the Aryl hydrocarbon Receptor (AhR) signaling pathway (AID 651777; active means well fitted curve in the direction sought with a large enough effect; inconclusive means small, poorly fitted or top-dose-only effect, or another doubt; inactive means no such curve, though single readings can be large; an effect the other way counts as inactive or inconclusive; further: nearly all actives have a fitted effect of over 15% in size); details: 1A2-DRE human hepatoma cells, luciferase, 24 h; activation: stronger effect = higher value
Procedure, shortened: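 1A2-DRE human hepatoma reporter line; 1,200 cells/well; cmpd or DMSO 24 h, 37 C/5% CO2; One-Glo 30 min RT; luciferase lum.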

Peroxisome proliferator-activated receptor delta (Homo sapiens), sequence (Q03181 whole entry, looked up): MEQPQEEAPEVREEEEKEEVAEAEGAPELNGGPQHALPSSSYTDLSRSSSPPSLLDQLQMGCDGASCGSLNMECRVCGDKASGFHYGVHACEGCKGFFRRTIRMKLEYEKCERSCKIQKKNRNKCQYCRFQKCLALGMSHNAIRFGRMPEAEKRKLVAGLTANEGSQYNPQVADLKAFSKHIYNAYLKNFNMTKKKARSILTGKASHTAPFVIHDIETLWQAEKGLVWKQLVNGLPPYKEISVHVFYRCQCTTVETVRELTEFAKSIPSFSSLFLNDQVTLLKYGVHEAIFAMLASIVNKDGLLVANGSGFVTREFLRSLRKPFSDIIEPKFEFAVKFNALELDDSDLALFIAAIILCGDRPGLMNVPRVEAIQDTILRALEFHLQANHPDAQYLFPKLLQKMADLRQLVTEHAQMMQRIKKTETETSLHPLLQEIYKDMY
Estrogen receptor (Homo sapiens), sequence (P03372 whole entry, looked up): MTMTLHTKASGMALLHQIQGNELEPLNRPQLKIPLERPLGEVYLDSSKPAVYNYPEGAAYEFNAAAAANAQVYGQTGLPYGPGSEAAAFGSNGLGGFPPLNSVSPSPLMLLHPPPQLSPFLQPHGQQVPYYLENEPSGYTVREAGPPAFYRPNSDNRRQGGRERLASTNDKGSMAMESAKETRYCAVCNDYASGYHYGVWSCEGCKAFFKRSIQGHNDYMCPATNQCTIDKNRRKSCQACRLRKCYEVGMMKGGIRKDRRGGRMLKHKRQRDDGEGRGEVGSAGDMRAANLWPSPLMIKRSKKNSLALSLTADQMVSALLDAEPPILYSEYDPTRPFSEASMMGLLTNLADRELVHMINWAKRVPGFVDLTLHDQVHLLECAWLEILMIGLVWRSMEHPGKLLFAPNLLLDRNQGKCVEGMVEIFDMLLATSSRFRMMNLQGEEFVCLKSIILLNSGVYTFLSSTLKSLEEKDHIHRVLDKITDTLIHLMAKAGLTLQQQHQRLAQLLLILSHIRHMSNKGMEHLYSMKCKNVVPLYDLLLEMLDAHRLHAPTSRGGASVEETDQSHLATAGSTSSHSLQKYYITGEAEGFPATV
Peroxisome proliferator-activated receptor gamma (Homo sapiens), sequence (P37231 whole entry, looked up): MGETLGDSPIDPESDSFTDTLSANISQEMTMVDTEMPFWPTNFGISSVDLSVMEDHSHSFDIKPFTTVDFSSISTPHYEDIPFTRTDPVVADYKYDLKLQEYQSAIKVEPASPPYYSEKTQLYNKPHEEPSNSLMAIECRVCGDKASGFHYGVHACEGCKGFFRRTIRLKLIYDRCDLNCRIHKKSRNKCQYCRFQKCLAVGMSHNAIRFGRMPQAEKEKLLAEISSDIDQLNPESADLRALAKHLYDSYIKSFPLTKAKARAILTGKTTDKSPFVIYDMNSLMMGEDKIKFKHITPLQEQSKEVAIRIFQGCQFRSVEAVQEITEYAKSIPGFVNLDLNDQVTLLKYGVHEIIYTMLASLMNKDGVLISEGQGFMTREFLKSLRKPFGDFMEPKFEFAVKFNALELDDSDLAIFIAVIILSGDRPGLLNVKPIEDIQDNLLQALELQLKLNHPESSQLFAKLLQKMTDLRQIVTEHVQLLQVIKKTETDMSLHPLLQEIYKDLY
Retinoic acid receptor RXR-alpha (Homo sapiens), sequence (P19793 whole entry, looked up): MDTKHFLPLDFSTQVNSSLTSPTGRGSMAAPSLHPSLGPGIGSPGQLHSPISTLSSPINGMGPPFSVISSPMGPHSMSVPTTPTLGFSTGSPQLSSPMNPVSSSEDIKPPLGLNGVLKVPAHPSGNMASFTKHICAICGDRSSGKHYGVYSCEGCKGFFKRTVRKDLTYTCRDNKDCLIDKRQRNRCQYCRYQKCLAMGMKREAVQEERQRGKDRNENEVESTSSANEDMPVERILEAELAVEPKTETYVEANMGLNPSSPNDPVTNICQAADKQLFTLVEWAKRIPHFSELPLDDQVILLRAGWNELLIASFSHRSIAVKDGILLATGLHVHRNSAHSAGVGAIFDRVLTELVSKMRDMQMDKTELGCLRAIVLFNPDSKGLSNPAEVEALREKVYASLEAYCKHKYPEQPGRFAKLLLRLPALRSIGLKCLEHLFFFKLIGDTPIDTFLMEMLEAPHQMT
Nuclear receptor subfamily 1 group I member 2 (Rattus norvegicus), sequence (Q9R1A7 whole entry, looked up): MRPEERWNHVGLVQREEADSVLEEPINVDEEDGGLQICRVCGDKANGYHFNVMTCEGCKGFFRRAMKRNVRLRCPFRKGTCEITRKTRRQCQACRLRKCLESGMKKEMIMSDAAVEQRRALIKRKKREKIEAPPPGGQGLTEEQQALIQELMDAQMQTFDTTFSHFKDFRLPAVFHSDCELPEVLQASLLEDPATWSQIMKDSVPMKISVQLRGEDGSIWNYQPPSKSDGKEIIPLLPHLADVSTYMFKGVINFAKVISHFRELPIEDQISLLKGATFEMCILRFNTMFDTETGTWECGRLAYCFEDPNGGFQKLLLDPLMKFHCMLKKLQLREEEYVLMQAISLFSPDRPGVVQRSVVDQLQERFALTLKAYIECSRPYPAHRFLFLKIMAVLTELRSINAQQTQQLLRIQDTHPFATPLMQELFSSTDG
Thyroid hormone receptor beta (Homo sapiens), sequence (P10828 whole entry, looked up): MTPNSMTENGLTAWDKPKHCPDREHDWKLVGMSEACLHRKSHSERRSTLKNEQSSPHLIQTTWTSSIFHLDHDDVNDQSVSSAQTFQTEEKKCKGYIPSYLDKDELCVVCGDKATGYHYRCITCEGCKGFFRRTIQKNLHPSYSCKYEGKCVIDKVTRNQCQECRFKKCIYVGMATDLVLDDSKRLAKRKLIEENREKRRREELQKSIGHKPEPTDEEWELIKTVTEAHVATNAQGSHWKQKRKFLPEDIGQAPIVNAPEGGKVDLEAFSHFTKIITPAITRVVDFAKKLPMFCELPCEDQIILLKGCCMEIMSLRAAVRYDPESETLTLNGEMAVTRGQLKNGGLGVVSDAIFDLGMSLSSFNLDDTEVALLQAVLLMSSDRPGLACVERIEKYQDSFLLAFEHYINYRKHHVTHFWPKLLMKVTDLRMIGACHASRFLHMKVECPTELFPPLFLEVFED
Vitamin D3 receptor (Homo sapiens), sequence (P11473 whole entry, looked up): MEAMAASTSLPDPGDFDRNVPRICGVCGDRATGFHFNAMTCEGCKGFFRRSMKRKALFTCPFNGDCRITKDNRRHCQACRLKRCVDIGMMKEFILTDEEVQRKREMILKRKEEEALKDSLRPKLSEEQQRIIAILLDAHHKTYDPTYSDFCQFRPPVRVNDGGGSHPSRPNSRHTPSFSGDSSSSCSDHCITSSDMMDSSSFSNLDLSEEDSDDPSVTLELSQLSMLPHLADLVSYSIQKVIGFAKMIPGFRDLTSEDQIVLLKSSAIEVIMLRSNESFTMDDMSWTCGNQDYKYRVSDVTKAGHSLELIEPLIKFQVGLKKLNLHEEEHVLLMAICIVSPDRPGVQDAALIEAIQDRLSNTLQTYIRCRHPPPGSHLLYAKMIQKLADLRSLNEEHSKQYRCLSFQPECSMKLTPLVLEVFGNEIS
Peroxisome proliferator-activated receptor alpha (Homo sapiens), sequence (Q07869 whole entry, looked up): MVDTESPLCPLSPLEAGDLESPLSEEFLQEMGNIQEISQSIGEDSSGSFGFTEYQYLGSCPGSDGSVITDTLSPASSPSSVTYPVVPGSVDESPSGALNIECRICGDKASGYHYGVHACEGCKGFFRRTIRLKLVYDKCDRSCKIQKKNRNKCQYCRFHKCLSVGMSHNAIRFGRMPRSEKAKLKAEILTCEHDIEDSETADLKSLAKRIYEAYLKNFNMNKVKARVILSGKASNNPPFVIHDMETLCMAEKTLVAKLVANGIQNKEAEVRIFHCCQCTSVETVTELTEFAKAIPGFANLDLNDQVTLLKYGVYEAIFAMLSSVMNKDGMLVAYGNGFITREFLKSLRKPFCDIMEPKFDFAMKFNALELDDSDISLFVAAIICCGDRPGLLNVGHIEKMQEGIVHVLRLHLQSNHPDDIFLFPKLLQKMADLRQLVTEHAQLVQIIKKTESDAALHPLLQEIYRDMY

For C=CC1(C)OC(=O)N(c2cc(Cl)cc(Cl)c2)C1=O (centres undefined), the Potency [1] was “inactive”, the Potency [2] was “inactive” and the outcome [3] was “inactive”. For the same compound, the max response [4] was -9.9%, the Potency [5] was “inactive” and the Potency [6] was “inactive”. The Potency [7] was “inactive”, the Potency [8] was “inactive” and the max response [9] was -0.794%. For the same compound, the max response [10] was -13.3% (inactive), the max response [11] was -2.56% (inactive) and the Potency [12] was “inactive”. For the same compound, the max response [13] was -7.58% (inactive), the max response [14] was -8.07% (inactive) and the Potency [15] was “inactive”. The max response [16] was -0.0091% (inactive).

For COP(=O)(OC)Oc1ccc([N+](=O)[O-])cc1, the Potency [1] was “inactive”, the Potency [2] was “inactive” and the Potency [8] was “inactive”. The max response [11] was -5.35% (inactive), the Potency [12] was “inactive” and the max response [13] was -1.73% (inactive). The max response [14] was -12.8% (inactive) and the max response [16] was -1.53% (inactive).

With CCN(CC)c1nc(C)cc(OP(=S)(OC)OC)n1 the Potency [1] was “inactive”, the Potency [2] was “inactive” and the outcome [3] was “inactive”. The max response [4] was 56.7%, the Potency [5] was “inactive” and the Potency [6] was “inactive”. The Potency [7] was “inactive”, the Potency [17] was “inactive” and the Potency [8] was “inactive”. The activity change % (negative = inhibition) [18] was -11.6% (inactive), the activation [19] was 1.41% (inactive) and the activation [20] was 1.48% (inactive). The max response [11] was 3.1% (inactive), the Potency [12] was “inactive” and the max response [13] was -9.93% (inactive). The max response [14] was -11.6% (inactive), the Potency [15] was “inactive” and the max response [16] was -1.67% (inactive).

With Clc1ccc(C(Cl)(Cl)Cl)cc1 the Potency [1] was “inactive”, the Potency [2] was “inactive” and the Potency [5] was “inactive”. For the same compound, the Potency [17] was “inactive”, the Potency [8] was “inactive” and the max response [9] was -19.4%. The max response [10] was -3.2% (inactive), the activity change % (negative = inhibition) [18] was -0.364% (inactive) and the activation [19] was -4.01% (inactive). For the same compound, the activation [20] was 0.701% (inactive), the max response [11] was -0.649% (inactive) and the Potency [12] was “inactive”. The max response [13] was -2.36% (inactive), the max response [14] was -0.236% (inactive) and the Potency [15] was “inactive”. For the same compound, the max response [16] was 2.13% (inactive).

In the case of C=CC(=O)OCC(CO)(COC(=O)C=C)COC(=O)C=C, the Potency [1] is reported as 7.94 µM [inconclusive] (active), the Potency [2] is reported as “inactive” and the Potency [7] is reported as 7.08 µM (active). The max response [9] was -17.9%, the Potency [12] was 16.8 µM (active) and 12.2 µM (active) and the max response [13] was -24.9% (inactive).

In the case of COCC(=O)N(c1c(C)cccc1C)[C@H](C)C(=O)OC, the Potency [1] is reported as “inactive”, the Potency [2] is reported as “inactive” and the outcome [3] is reported as “inactive”. The Potency [5] was “inactive”, the Potency [6] was “inactive” and the Potency [7] was “inactive”. The Potency [17] was “inactive”, the max response [9] was -4.91% and the max response [10] was -14.1% (inactive). For the same compound, the activation [19] was -0.822% (inactive), the activation [20] was 1.21% (inactive) and the max response [11] was -0.29% (inactive). For the same compound, the Potency [12] was “inactive”, the max response [14] was -1.89% (inactive) and the Potency [15] was “inactive”. For the same compound, the max response [16] was -0.694% (inactive).

In the case of CN(C)c1nc(=O)n(C2CCCCC2)c(=O)n1C, the Potency [1] is reported as “inactive”, the Potency [2] is reported as “inactive” and the outcome [3] is reported as “inactive”. The max response [4] was 12.4%, the Potency [5] was “inactive” and the Potency [6] was “inactive”. For the same compound, the Potency [7] was “inactive”, the Potency [17] was “inactive” and the Potency [8] was “inactive”. For the same compound, the max response [9] was -2.46%, the max response [10] was -11.2% (inactive) and the activity change % (negative = inhibition) [18] was -5.49% (inactive). The activation [20] was 0.25% (inactive), the max response [11] was 0.605% (inactive) and the Potency [12] was “inactive”. For the same compound, the max response [13] was 8.36% (inactive), the max response [14] was -6.56% (inactive) and the Potency [15] was “inactive”. The max response [16] was 1.22% (inactive).
